These results are taken from PubChem BioAssay (Tox21).

The nature of experiment [1]: qHTS assay for small molecules that induce genotoxicity in human embryonic kidney cells expressing luciferase-tagged ATAD5 (AID 651632). Note: nearly all actives have a fitted effect of over 15% in size. In a few lines:
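HEK293T cells carrying luciferase-tagged ATAD5 were given compound or DMSO vehicle and incubated 16 hr at 37C, 5% CO2. Luciferase activity was read after 30 min at room temperature with Amplite; a rise signals genotoxic stress.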

A short description of experiment [2]: qHTS assay for small molecule agonists of the p53 signaling pathway - cell viability (AID 651633; calls by dose curve; note: nearly all actives have a fitted effect of over 30% in size; note: potency is the fitted concentration of half-maximal effect). In a few lines:
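Viability counter-read: CellTiter-Glo luminescence (30 min, room temperature) in the same p53RE-bla plates. These plates had been exposed to compounds for 16 h at 37 C.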

Experiment [3] can be described thus: qHTS assay for small molecules that induce genotoxicity in human embryonic kidney cells expressing luciferase-tagged ATAD5 - cell viability (AID 651634; calls by dose curve; note: nearly all actives have a fitted effect of over 25% in size; note: potency is the fitted concentration of half-maximal effect). In a few lines: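 HEK293T cells carrying luciferase-tagged ATAD5, 2,000 cells/well, exposed to compound for 15.5 hr at 37C. Viability read as live-cell protease activity by CellTiter-Fluor fluorescence after 30 min at 37C.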

The nature of experiment [4]: qHTS assay for small molecule disruptors of the mitochondrial membrane potential - cell viability (AID 720634; calls by dose curve; note: nearly all actives have a fitted effect of over 20% in size; note: potency is the fitted concentration of half-maximal effect). In a few lines:
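HepG2 cells, 2,000 per well, attached overnight, then treated 1 hr at 37 C, 5% CO2. Viability read as ATP by CellTiter-Glo luminescence after 30 min at room temperature. Read in the same wells as the m-MPI membrane-potential dye assay.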

A short description of experiment [5]: qHTS assay to test for compound auto fluorescence at 590 nm (red) in HepG2 cells (AID 720674). In a few lines: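 1 hr compound incubation on HepG2 cells, 37 C, 5% CO2; plate read ex 540 nm / em 590 nm; intensities reported as Rose Bengal sodium equivalents.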
Experiment [6] is described as follows: qHTS assay to test for compound auto fluorescence at 535 nm (green) in HepG2 cells (AID 720675).
The nature of experiment [7]: qHTS assay to test for compound auto fluorescence at 460 nm (blue) in HEK293 cells (AID 720678). In a few lines:
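After cell attachment (4-5 hr, 37C), compounds were pinned onto HEK293 monolayers in 10% dialyzed FBS medium. The blue channel (405/460 nm) was read following overnight culture. Equivalency was calculated against triamterene.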

Experiment [8] in a line: qHTS assay to test for compound auto fluorescence at 590 nm (red) in HEK293 cells (AID 720679). In a few lines:
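Plates of HEK293 cells (10% dialyzed FBS) are treated with 23 nL compound or DMSO vehicle after a 4-5 hr attachment period, incubated overnight at 37C, and read for red fluorescence at 540/590nm.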

Experiment [9] is described as follows: qHTS assay to test for compound auto fluorescence at 535 nm (green) in HEK293 cells (AID 720680).
Experiment [10] can be described thus: qHTS assay to test for compound auto fluorescence at 460 nm (blue) in HEK293 cell free culture (AID 720681). In a few lines:
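Blue fluorescence (Ex 405/Em 460 nm, triamterene-equivalent) was read immediately after pin transfer of compound or DMSO into medium (DMEM, 10% FBS) without cells.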

Experiment [11] is described as follows: qHTS assay to test for compound auto fluorescence at 535 nm (green) in HEK293 cell free culture (AID 720682). In a few lines: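 Fluorescein serves as the green reference fluorophore; each compound's intrinsic emission at 535 nm (excitation 485 nm) is reported as an equivalent amount of that dye, measured in serum-containing DMEM without cells.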
Experiment [12] can be described thus: qHTS assay to test for compound auto fluorescence at 590 nm (red) in HEK293 cell free culture (AID 720683). The procedure, abridged:
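Red-channel autofluorescence of compounds in culture medium (DMEM, 10% FBS), no cells, measured at 540/590 nm. Rose Bengal sodium is the reference fluorophore for equivalence.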

A short description of experiment [13]: qHTS assay to test for compound auto fluorescence at 590 nm (red) in HepG2 cell free culture (AID 720684). The procedure, abridged:
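Steps: dispense MEM/10% FBS medium, no cells; pin compound or DMSO vehicle; read red channel, Ex/Em 540/590 nm. Output given as Rose Bengal sodium equivalents.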

A short description of experiment [14]: qHTS assay to test for compound auto fluorescence at 460 nm (blue) in HepG2 cell free culture (AID 720685). The procedure, abridged:
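Compound (23 nL) or DMSO pinned into cell-free MEM with 10% FBS; blue fluorescence read at 405/460 nm excitation/emission, expressed as auto-fluorescence equivalency to triamterene.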

Experiment [15] is described as follows: qHTS assay to test for compound auto fluorescence at 535 nm (green) in HepG2 cell free culture (AID 720686).
The nature of experiment [16]: qHTS assay to test for compound auto fluorescence at 460 nm (blue) in HepG2 cells (AID 720687). In a few lines: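 Blue-channel autofluorescence (Ex/Em 405/460 nm, triamterene-equivalent) was measured after 1 hr compound exposure at 37 C, 5% CO2. Cells were HepG2, plated overnight at 37 C in MEM plus 10% FBS.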
Experiment [17] is described as follows: qHTS assay for small molecule disruptors of the mitochondrial membrane potential (AID 720635). Note: potency is the fitted concentration of half-maximal effect. In a few lines:
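Mitochondrial membrane potential tracked with Mito-MPS dye, red aggregates (ex 540/em 590 nm) against green monomers (ex 490/em 535 nm). Compound treatment 1 hr at 37C, dye 30 min in HepG2.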

For experiment [18], the target named is Glucocorticoid receptor (Homo sapiens) (UniProt P04150). In words: qHTS assay to identify small molecule agonists of the glucocorticoid receptor (GR) signaling pathway (AID 720691; active = well fitted activation curve with a large enough effect in the signal ratio in the repeat runs, not every such curve was filed as active; the % refers to the signal ratio). The procedure, abridged: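 GR-bla HeLa cells carrying a GRE-driven beta-lactamase reporter, exposed to compounds for 18 h at 37 C. Reporter activation read as fluorescence after 2 h with LiveBLAzer B/G FRET substrate at room temperature.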

Each structure is given as a SMILES string. “And” between values parts separate entries of the source, which are not always exact repeats. Equal entries are not always repeated. Values without a mark were called inactive. Records with an inconclusive call do not appear. The source made the active and inactive calls. Unless noted, calls come from the whole dose curve; as a rule, active = well fitted curve in the direction sought with a large enough effect in the repeat runs; inconclusive = weak or mixed curves; inactive = no such curve, though single readings can be large; an effect the other way counts as inactive or inconclusive.

Sequence of Glucocorticoid receptor (Homo sapiens) (P04150 whole entry, looked up): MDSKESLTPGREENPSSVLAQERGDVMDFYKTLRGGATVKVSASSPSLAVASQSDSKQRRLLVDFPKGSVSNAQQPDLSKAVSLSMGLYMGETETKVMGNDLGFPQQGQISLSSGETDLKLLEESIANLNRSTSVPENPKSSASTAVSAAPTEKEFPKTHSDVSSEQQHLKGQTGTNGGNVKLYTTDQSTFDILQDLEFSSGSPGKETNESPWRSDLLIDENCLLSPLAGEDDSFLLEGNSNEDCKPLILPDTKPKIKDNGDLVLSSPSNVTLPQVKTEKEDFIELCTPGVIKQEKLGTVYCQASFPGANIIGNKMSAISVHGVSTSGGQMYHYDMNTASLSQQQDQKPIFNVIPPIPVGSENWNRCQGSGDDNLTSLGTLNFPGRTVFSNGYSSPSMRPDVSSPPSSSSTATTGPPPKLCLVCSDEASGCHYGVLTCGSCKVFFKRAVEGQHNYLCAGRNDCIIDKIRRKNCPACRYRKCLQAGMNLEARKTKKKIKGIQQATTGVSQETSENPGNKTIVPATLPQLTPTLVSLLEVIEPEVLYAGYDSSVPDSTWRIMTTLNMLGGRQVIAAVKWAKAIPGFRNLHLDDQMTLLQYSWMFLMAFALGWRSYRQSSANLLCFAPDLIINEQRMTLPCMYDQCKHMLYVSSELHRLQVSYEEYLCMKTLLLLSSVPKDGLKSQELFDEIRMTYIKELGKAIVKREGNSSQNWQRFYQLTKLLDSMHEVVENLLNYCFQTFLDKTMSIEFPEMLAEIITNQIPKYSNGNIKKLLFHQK

On to `CN(C)C1CSSSC1`, for which the Potency entry in [1], in experiment [2], in experiment [3], in experiment [4], in experiment [7] and in [10] was “inactive” throughout. Further, the Potency entry in [14] and in [16] was “inactive” in each case. In addition, the compound was classed as inactive in [5], in experiment [6], in experiment [8], in [9], in experiment [11] and in [12]. In addition, the result in experiment [13] and in [15] was inactive.
For the compound `CS(=O)(=O)c1ccc(C(=O)C2C(=O)CCCC2=O)c([N+](=O)[O-])c1`, the Potency result in [1], in experiment [2], in experiment [3], in [4], in experiment [7] and in experiment [10] was “inactive” in each case. In addition, the Potency result in [14], in [16] and in [18] was “inactive” in each case. Moreover, the Potency in experiment [17] is 6.98 µM (active). Besides, the outcome in experiment [5], in [6], in [9], in experiment [11], in experiment [12] and in experiment [13] was inactive. In addition, the call in experiment [15] was inactive.
For the compound `CC(=O)c1cc(C(C)(C)C)cc2c1CCC2(C)C`, the Potency result in [1], in experiment [3], in [7], in experiment [10] and in [16] was “inactive” in each case. In addition, the Potency in experiment [2] was 54.5 µM (active); in [17] it was 30.6 µM (active). Further, the outcome in experiment [5], in experiment [6], in experiment [8], in experiment [9], in experiment [11] and in experiment [12] was inactive. The result in [13] and in [15] was inactive.
In the case of `CC(C)CC(C)(c1ccc(O)cc1)c1ccc(O)cc1`, the Potency entry in [1], in experiment [3], in experiment [7], in [10], in experiment [14] and in experiment [16] was “inactive” each time. The Potency is 68.7 µM (active) and 61.1 µM (active) in experiment [2]; 34.4 µM (active) and 27.3 µM (active) in experiment [4]; 6.87 µM (active) and 6.86 µM (active) in experiment [17]. Further, the call in experiment [5], in experiment [6], in [8], in experiment [9], in experiment [11] and in experiment [12] was inactive. In addition, the compound was called inactive in [15].
On to `ClC1=C(Cl)[C@]2(Cl)[C@@H]3[C@@H]4C[C@@H]([C@H]5O[C@@H]45)[C@@H]3[C@@]1(Cl)C2(Cl)Cl`, for which the Potency entry in experiment [1], in experiment [3], in [7], in experiment [10], in experiment [14] and in [16] was “inactive” in each case. In addition, the Potency in experiment [2] is 30.6 µM (active); in [17] it was 19.3 µM (active). In addition, the outcome in experiment [5], in [6], in [8], in experiment [9], in [11] and in experiment [12] was inactive. The call in experiment [13] and in [15] was inactive.
In the case of `CCCCCCCCCCCCCC[P+](CCCCCC)(CCCCCC)CCCCCC` (tested in a mixture with another compound), the Potency entry in experiment [1], in [7], in experiment [10] and in [16] was “inactive” in each case. In addition, the Potency in experiment [2] was 15.4 µM (active); in experiment [3], 21.7 µM (active); in experiment [4], 24.3 µM (active); in [17], 0.243 µM (active). Further, the result in [5], in experiment [6], in experiment [8], in experiment [9], in experiment [11] and in experiment [12] was inactive. Further, the call in [13] and in experiment [15] was inactive.
As to `Clc1ccc(CO/N=C(\Cn2ccnc2)c2ccc(Cl)cc2Cl)c(Cl)c1`, the Potency result in experiment [1], in experiment [4], in experiment [7], in experiment [10], in [14] and in experiment [16] was “inactive” throughout. The Potency in experiment [2] was 26.6 µM (active). For the same compound, the compound was called inactive in experiment [5], in experiment [6], in experiment [9], in [11], in [12] and in experiment [13]. For the same compound, in experiment [15], the compound was called inactive.
In the case of `CCOCn1c(-c2ccc(Cl)cc2)c(C#N)c(Br)c1C(F)(F)F`, the Potency entry in experiment [1], in [7], in [10], in experiment [14], in experiment [16] and in experiment [18] was “inactive” in each case. Besides, the Potency in [2] was 30.6 µM (active); in [17], 0.0486 µM (active). The call in experiment [5], in experiment [6], in [8], in [9], in [11] and in [12] was inactive. For the same compound, the outcome in [13] and in experiment [15] was inactive.
